# In PubChem BioAssay (NCI):
# The panel holds about 83,000 compounds, 20% with a hit somewhere; the sample as a whole holds those more often.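 Single-dose data. Exposure time 48 hours. Values below 10 considered active.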 Unmarked numbers belong to inactive results. Active and inactive are the calls of the source.
# Test system: SK-MEL-5 melanoma
# Experiment: NCI-60 one-dose screen, 48 h (100 = growth as untreated, 0 = no growth, -100 = all killed)
# Conditions: 10 µM unless noted
row,SMILES,growth
1,C=C(C=O)[C@@H]1CC[C@]2(C(=O)O)CC[C@]3(C)C(CC[C@@H]4[C@@](C)(CCC#N)[C@H](C(=C)C=O)CC[C@]43C)[C@@H]12 (stereo partly drawn),26.3%
2,NCCNC(=O)c1cccc(COc2ccccc2NC(=O)c2cc(Cl)c(Cl)[nH]2)c1,99.4%
3,COc1ccc(C2c3[nH]c4ccc(Cl)cc4c3CCN2c2oc(CO)nc2C#N)cc1 (stereo not drawn),29.7%
4,CN(C)c1ccc(-c2cc(-c3c[nH]c4ccccc34)nc(N)c2C#N)cc1,29.8%
5,COc1ccccc1/C=C1\Oc2ccc(O)c(O)c2C1=O,99%
6,CCCCCc1ccc(S(=O)(=O)Nc2cc(-c3csc(N)n3)ccc2OC)cc1,84.8%
7,O=C(O)c1ccc(-n2c(=O)n(-c3cccc(C(F)(F)F)c3)c(=O)c3cc(-c4ccc(F)cc4F)ccc32)cc1,-60.4% (active)
8,Nn1c(=O)n(-c2cccc(C(F)(F)F)c2)c(=O)c2cc(-c3ccc(F)cc3F)ccc21,-51.6% (active)
9,CCCCN1C(=O)/C(=c2\sc3n(c2=O)C2C(NN=3)N(CC)C(=O)N2CC)c2cc(C)ccc21 (stereo not drawn),92.8%
10,CC(C)[C@H]1c2[nH]c3ccccc3c2C[C@H]2C(=O)N(CCCCCCC(=O)NO)CC(=O)N12,75%
11,O=C(N/N=C\c1ccc(F)cc1)c1ccc2nc(-c3ccc(Br)cc3)[nH]c2c1,56.3%
12,NC1[C@H]2CN(c3cnc(C(=O)Nc4cc(F)cc5cccnc45)cn3)C[C@@H]12 (stereo partly drawn),89%
13,Cc1ccsc1[C@H]1c2[nH]c3ccccc3c2C[C@H]2C(=O)N(CCCCCCC(=O)NO)CC(=O)N12,83.4%
14,CC(=O)N(O)CCCCCNC(=O)CCC(=O)N(O)CCCCCNC(=O)CCC(=O)N(O)CCCCCN(CCCCCCCCCC[P+](c1ccccc1)(c1ccccc1)c1ccccc1)CCCCCCCCCC[P+](c1ccccc1)(c1ccccc1)c1ccccc1,-45.9% (active)
15,O=c1nc(Nc2ccc([N+](=O)[O-])cc2O)sc2ccccc12,21%
16,Cc1cc2nc(C(Cl)Cl)nc(-c3ccc(S(=O)(=O)N(C)C)cc3)n2n1,80.3%
17,C/C(CC1(O)C(=O)Nc2ccccc21)=N\O (stereo not drawn),99.9%
18,C[C@]12CC[C@H]3[C@@H](CC=C4C[C@@H](O)CC[C@@]43C)[C@@H]1CC[C@@H]2[C@](C)(O)CCc1cccnc1,7.89% (active)
19,O=C(CSc1nnc(-c2cccs2)n1-c1ccccc1)Nc1ccccc1F,91.2%
20,CC(=C(c1ccc(OCCCN(C)C)cc1)c1ccc(OCCCN(C)C)cc1)c1ccc(Cl)cc1,98.5%
21,O=C(CSc1nc2ccccc2c(=O)n1-c1ccc(Cl)c(Cl)c1)Nc1ccc(S(=O)(=O)Nc2ccc(Cl)nn2)cc1,100%
22,COC(=O)CCSC1=C(C)C(=O)c2ccccc2C1=O,84.2%
23,CCc1cc(OC(=O)N2CCC(N3CCCCC3)CC2)ccc1Nc1cc(-c2ccc(-n3cccn3)cc2)[nH]n1,60.2%
24,O=C(Nc1cc(C(F)(F)F)cc(C(F)(F)F)c1)Nc1ccc2oc(=O)ccc2c1,-90.6% (active)
25,Cc1ccc2c(n1)C(=O)C(Cl)=C(Nc1ccc(C(=O)OC(C)(C)C)cc1)C2=O,87.6% [9.25 µM]
26,Cc1cc(=O)[nH]c(O)c1C#N,102%
27,CCN(CC)S(=O)(=O)c1ccc(-c2nc(C(Cl)Cl)nc3cc(C)nn23)cc1,78.3%
28,CNC(=O)Nc1ccc(Nc2cc(-c3ccc(-n4cccn4)cc3)[nH]n2)c(C)c1,97.7%

# Test system: UACC-62 melanoma
# Experiment: as above
# Conditions: 10 µM unless noted
row,SMILES,growth
1,CNc1sc(S(=O)(=O)NC)nc1S(=O)(=O)c1ccc(C)cc1,91.3%
2,COc1cccc(N2CCN(C3=C(Cl)C(=O)c4ncccc4C3=O)CC2)c1,84.3%
3,O=C1[C@@H]2Cc3c([nH]c4ccccc34)[C@@H](c3ccc(Cl)cc3)N2C(=O)CN1C1CCN(Cc2ccccc2)CC1,62.3%
4,CC(=O)OCCCCN1C=C/C(=C\C(=O)n2ccc3ccccc32)c2ccccc21,89.4%
5,CN1CCN(c2ccc(Nc3nc(NCCNS(=O)(=O)c4ccc5ccccc5c4)c4sccc4n3)cc2)CC1,66.5%
6,CC1=C(C)C(=O)C(Nc2ccc3c(c2)OCCO3)=C(Br)C1=O,92.1%
7,C=C(C)[C@@H]1CC[C@]2(C(=O)NC3CCCCC3)CC[C@]3(C)[C@H](CC[C@@H]4[C@@]5(C)CC[C@H](N)C(C)(C)[C@@H]5CC[C@]43C)[C@@H]12,104%
8,CCOC(=O)c1c(NC(=O)c2ccc(C(F)(F)F)cc2)sc2c3c(ccc12)OCN(C)C3,88%
9,C#CCN(C)CCCOc1ccc(NCc2ccc(/C=C/C(=O)NO)cc2)cc1Cl,-53.7% (active)
10,COc1cc(/C=N\NC(=O)c2ccc3nc(-c4ccc(Br)cc4)[nH]c3c2)cc(OC)c1OC,28.1%
11,C=C1CCc2nc(SCC(=O)O)ccc2N1,93.2%
12,CN1CCC[C@]2(C)[C@H]3CC[C@@H]4[C@@H]5[C@H]6OC[C@@]5(CCC6(C)C)CC[C@@]4(C)[C@]3(C)CC[C@H]2C1(C)C,98.4%
13,C=C(C=O)[C@@H]1CC[C@]2(C(=O)O)CC[C@]3(C)C(CC[C@@H]4[C@@](C)(CCC#N)[C@H](C(=C)C=O)CC[C@]43C)[C@@H]12 (stereo partly drawn),30.9%
14,NCCNC(=O)c1cccc(COc2ccccc2NC(=O)c2cc(Cl)c(Cl)[nH]2)c1,87.3%
15,COc1ccc(C2c3[nH]c4ccc(Cl)cc4c3CCN2c2oc(CO)nc2C#N)cc1 (stereo not drawn),39.3%
16,CN(C)c1ccc(-c2cc(-c3c[nH]c4ccccc34)nc(N)c2C#N)cc1,42%
17,COc1ccccc1/C=C1\Oc2ccc(O)c(O)c2C1=O,92.1%
18,CCCCCc1ccc(S(=O)(=O)Nc2cc(-c3csc(N)n3)ccc2OC)cc1,75.9%
19,O=C(O)c1ccc(-n2c(=O)n(-c3cccc(C(F)(F)F)c3)c(=O)c3cc(-c4ccc(F)cc4F)ccc32)cc1,-3.72% (active)
20,Nn1c(=O)n(-c2cccc(C(F)(F)F)c2)c(=O)c2cc(-c3ccc(F)cc3F)ccc21,1.73% (active)

row,SMILES,growth
1,CCCCN1C(=O)/C(=c2\sc3n(c2=O)C2C(NN=3)N(CC)C(=O)N2CC)c2cc(C)ccc21 (stereo not drawn),71.6%
2,CC(C)[C@H]1c2[nH]c3ccccc3c2C[C@H]2C(=O)N(CCCCCCC(=O)NO)CC(=O)N12,56.2%
3,O=C(N/N=C\c1ccc(F)cc1)c1ccc2nc(-c3ccc(Br)cc3)[nH]c2c1,49.2%
4,NC1[C@H]2CN(c3cnc(C(=O)Nc4cc(F)cc5cccnc45)cn3)C[C@@H]12 (stereo partly drawn),92.1%
5,Cc1ccsc1[C@H]1c2[nH]c3ccccc3c2C[C@H]2C(=O)N(CCCCCCC(=O)NO)CC(=O)N12,57.9%
6,CC(=O)N(O)CCCCCNC(=O)CCC(=O)N(O)CCCCCNC(=O)CCC(=O)N(O)CCCCCN(CCCCCCCCCC[P+](c1ccccc1)(c1ccccc1)c1ccccc1)CCCCCCCCCC[P+](c1ccccc1)(c1ccccc1)c1ccccc1,-10.6% (active)
7,O=c1nc(Nc2ccc([N+](=O)[O-])cc2O)sc2ccccc12,15.2%
8,Cc1cc2nc(C(Cl)Cl)nc(-c3ccc(S(=O)(=O)N(C)C)cc3)n2n1,68.5%
9,C/C(CC1(O)C(=O)Nc2ccccc21)=N\O (stereo not drawn),99.7%
10,C[C@]12CC[C@H]3[C@@H](CC=C4C[C@@H](O)CC[C@@]43C)[C@@H]1CC[C@@H]2[C@](C)(O)CCc1cccnc1,62.6%
11,O=C(CSc1nnc(-c2cccs2)n1-c1ccccc1)Nc1ccccc1F,57.7%
12,CC(=C(c1ccc(OCCCN(C)C)cc1)c1ccc(OCCCN(C)C)cc1)c1ccc(Cl)cc1,101%
13,O=C(CSc1nc2ccccc2c(=O)n1-c1ccc(Cl)c(Cl)c1)Nc1ccc(S(=O)(=O)Nc2ccc(Cl)nn2)cc1,85%
14,COC(=O)CCSC1=C(C)C(=O)c2ccccc2C1=O,70.9%
15,CCc1cc(OC(=O)N2CCC(N3CCCCC3)CC2)ccc1Nc1cc(-c2ccc(-n3cccn3)cc2)[nH]n1,89.5%
16,O=C(Nc1cc(C(F)(F)F)cc(C(F)(F)F)c1)Nc1ccc2oc(=O)ccc2c1,14%
17,Cc1ccc2c(n1)C(=O)C(Cl)=C(Nc1ccc(C(=O)OC(C)(C)C)cc1)C2=O,87.1% [9.25 µM]
18,Cc1cc(=O)[nH]c(O)c1C#N,91.7%
19,CCN(CC)S(=O)(=O)c1ccc(-c2nc(C(Cl)Cl)nc3cc(C)nn23)cc1,49.9%
20,CNC(=O)Nc1ccc(Nc2cc(-c3ccc(-n4cccn4)cc3)[nH]n2)c(C)c1,114%
